High-throughput results (PubChem BioAssay)
In the library only some 22% were active in any assay of this set; here they are far more common.
CYP2C19 act: cytochrome P450 2C19 (human) activation; recombinant CYP2C19, luciferin-H EGE luminescence; stronger effect = higher value; 0 = fully inhibited enzyme, 1 = untreated enzyme; activation factor at 5 µM; 96,000 tested, under 10 active;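 active = activation factor of at least 2 at 5 µM in the primary screen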;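 note: 0 = wells with 2.5 mM tranylcypromine and 1 = vehicle-only wells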
CYP2C19 inhib: human CYP2C19 inhibition; P33261; CYP2C19 Supersomes, luciferin-H EGE luminescence, 30 min; inhibition, % at 5 µM; 96,000 compounds, 21% hits; AID 778;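 active = CYP2C19 inhibition above a set limit at 5 µM in the primary screen, cut at about 50% in these data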;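 note: plate controls were negative control wells for no effect and 2.5 mM tranylcypromine positive control for full effect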
Measles CPE: protection of cells from measles virus; AID 841; 140,000 compounds, 1.5% hits; protection (pct of control), % at 4 µM; Measles virus-infected cells, CPE protection, absorbance; in the data active = protection mostly above about 24%, no sharp cut-off; inactive = mostly below about 26%
CYP2C9 act: CYP2C9 (human) activation. P11712. activation factor at 5 µM. 96,000 compounds, 1.4% hits. recombinant CYP2C9, luciferin-H conversion, luminescence; stronger effect = higher value; factor 1 = untreated enzyme, 0 = blocked;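 active = activation factor of 2 or more for CYP2C9 at a 5 µM dose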;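 note: 0 = sulfaphenazole-blocked wells and 1 = vehicle-only wells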
Target sequence (P11712 whole entry, looked up): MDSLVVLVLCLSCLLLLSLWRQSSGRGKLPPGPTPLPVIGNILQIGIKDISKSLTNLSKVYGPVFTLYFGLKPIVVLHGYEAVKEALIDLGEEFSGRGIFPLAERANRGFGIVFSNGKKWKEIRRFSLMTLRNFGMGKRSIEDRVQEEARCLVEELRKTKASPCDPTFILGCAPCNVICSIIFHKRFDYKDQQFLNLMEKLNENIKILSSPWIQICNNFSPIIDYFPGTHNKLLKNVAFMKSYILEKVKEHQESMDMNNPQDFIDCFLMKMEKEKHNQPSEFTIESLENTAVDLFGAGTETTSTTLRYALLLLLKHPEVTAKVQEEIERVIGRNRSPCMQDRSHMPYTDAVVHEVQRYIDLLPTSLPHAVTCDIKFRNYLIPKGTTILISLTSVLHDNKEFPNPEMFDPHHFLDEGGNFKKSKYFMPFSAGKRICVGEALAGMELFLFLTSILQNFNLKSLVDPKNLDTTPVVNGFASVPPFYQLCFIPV
CYP2C9 inh: blocks human cytochrome P450 2C9; CYP2C9 Supersomes, luciferin-H conversion, luminescence; P11712; 96,000 compounds, 20% hits; AID 777; inhibition, % at 5 µM;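 active = blocking of liver enzyme CYP2C9 beyond about 50% at 5 µM, limit read from the data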
Active calls of the source: *; x = no result given.

SMILES	CYP2C19 act	CYP2C19 inhib	Measles CPE	CYP2C9 act	CYP2C9 inh
COc1ccc(CN(CCN2CCOCC2)C(=O)c2c(F)cccc2F)cc1OC	0.5	52*	5	0.6	37
COc1ccc(C(C)NC(=O)c2ccoc2C)cc1OC (stereo not drawn)	0.8	20	2	0.9	8
Cc1ccc(/C=N/NC(=O)Cn2cnc3c2c(=O)n(C)c(=O)n3C)s1	x	x	3	x	x
Cc1cccc(/C(N)=N/OC(=O)CCc2ccccc2)c1	0.8	21	8	0.5	54*
O=C(c1cc(-c2ccc(Cl)c(Cl)c2)on1)N1CCN(c2ccccc2)CC1	1.1	-6	41	1	4
COc1cccc(C(=O)O/N=C(\N)c2ccc([N+](=O)[O-])cc2)c1	0.9	12	3	2*	-96
CCOC(=O)Cc1csc(NC(=O)c2cccs2)n1	0.1	88*	5	0.2	77*
Nc1nnc(SCC(=O)NCCOc2ccccc2)s1	x	x	5	x	x
O=C(COc1ccc(Br)cc1)Nc1ccncc1	0	100*	5	0	97*
C(=N\n1cnnc1)/c1ccc(N2CCOCC2)s1	0.4	60*	25	0.8	19
CC(C)OC(=O)N(C)c1ccc(C(O)(C(F)(F)F)C(F)(F)F)cc1	0.1	85*	46	0.2	75*
CCNC(=O)n1nccc1C(C)Oc1ccccc1 (stereo not drawn)	0.5	55*	2	0.5	46
Cc1ccccc1NCCNc1ccccc1C	0.2	83*	17	0.8	23
CCOc1ccc(NC(=O)C(=O)NCCCn2ccnc2)cc1	0.3	73*	12	0.4	60*
CCSc1nc(CC)c2c(c1C#N)CCCC2	x	x	5	x	x
Cc1occc(=O)c1OC(=O)Nc1ccc(Cl)c(Cl)c1	x	x	9	x	x
CCNc1nc(OC)nc(SCC(N)=O)n1	1.1	-10	10	1.2	-24
COc1cccc(N2CCN(C3CC(=O)N(c4ccc(F)c(Cl)c4)C3=O)CC2)c1 (stereo not drawn)	0.7	31	2	0.4	55*
O=C(CC(=O)NCc1cccnc1)NCc1cccnc1	0.8	15	8	1	3
CCOC(=O)C(NC(=O)Nc1ccccc1)(OCC)C(F)(F)F (stereo not drawn)	0.5	50*	16	0.8	20
COC(=O)c1cc(Br)c(=O)n(CCN2CCCCC2)c1	1	-1	x	1	2
CC1CC(c2ccccc2)n2nc(NC(=O)c3ccco3)nc2N1 (stereo not drawn)	1.2	-19	4	1.1	-12
Cc1ccc(S(=O)(=O)NC(CC(=O)N2CCc3ccccc32)c2ccco2)cc1 (stereo not drawn)	0.7	33	3	0.6	40
O=C(Cc1cccs1)N1CCN(S(=O)(=O)c2ccc(Br)cc2)CC1	x	x	6	x	x
Cc1cc(NC(=O)Nc2cccc3ccccc23)no1	0.8	23	5	1.3	-30
SMILES	CYP2C19 act	CYP2C19 inhib	Measles CPE	CYP2C9 act	CYP2C9 inh
O=C(CN1CCN(c2ccc(F)cc2)CC1)c1ccc2c(c1)OCO2	0.7	33	18	0.7	31
Cc1cccc(N=C(N2CCOCC2)P(=O)(N2CCOCC2)N2CCOCC2)c1	1	-3	5	0.8	19
COc1ccc(NCc2ccc([N+](=O)[O-])s2)c(OC)c1	x	x	10	x	x
Cc1ccc(-c2[nH]c3ccccc3c2SCCNC(=O)c2ccc(S(=O)(=O)N3CCOCC3)cc2)cc1	x	x	5	x	x
CC(=O)C(C)Oc1ccc2c3c(c(=O)oc2c1)CCCC3 (stereo not drawn)	0.8	18	3	0.8	18
Cc1cc(S(=O)(=O)NCCN2CCOCC2)c(C)s1	0.7	34	0	1.1	-10
O=C(c1cccnc1)N(Cc1ccccc1)C1(C(=O)Nc2ccccc2)CCCCC1	x	x	29	x	x
COc1ccc(OC)c(C2=NO[C@@H]3C(=O)N(c4cc(Cl)ccc4OC)C(=O)[C@H]23)c1	0.4	62*	4	0.8	23
Cc1ccc2nc(SCC(=O)NC(=O)NCc3ccco3)[nH]c2c1	0.2	80*	4	0.3	71*
CCOC(CNc1c([N+](=O)[O-])c(=O)n(C)c(=O)n1C)OCC	x	x	4	x	x
